Experimental findings from PubChem BioAssay are described below.

Active and inactive are the calls of the source.

Test [1] concerns Plasmodium falciparum Sir2 (PF13_0152, Sir2A). Briefly: Plasmodium falciparum Sir2A binding compounds – biochemical, small-molecule microarray, 635 nm fluorescence, primary screen (AID 1098).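 Note: score merges spot fluorescence intensity with its signal-to-noise ratio.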 The following applies: fluorescence 635 nm, higher = more signal.
The nature of test [2]: probe aDKK1 binding to arrayed compounds – biochemical, biotinylated probe, 635/667 nm fluorescence, primary screen (AID 1099).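 Note: score merges 667nm spot fluorescence with signal to noise across triplicate slides.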 The following applies: small-molecule microarray, higher = more signal.
Test [3] in a line: probe aCHRDL2 binding to arrayed compounds – biochemical, biotinylated probe, 635/667 nm fluorescence, primary screen (AID 1100). The following applies: small-molecule microarray, higher = more signal.
A short description of test [4]: change in splice reporter luminescence, either direction, cell-based, HEK293, spliceosome inhibition project, primary screen (AID 1101).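 Note: HEK293 cells carrying a splicing-competent luciferase reporter gene; test concentration not given here.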 The following applies: HEK293 splicing luciferase reporter, 24 h, higher = more signal, called active from +8 up or from −8 down.
The target of test [5] is Fibroblast growth factor 10 (Homo sapiens) (UniProt O15520). Put plainly: compounds binding fibroblast growth factor 10 – biochemical, small-molecule microarray, 635 nm fluorescence, primary screen (AID 1102). The settings on record: FGF10 binding, fluorescence 635 nm, higher = more signal.
Sequence of Fibroblast growth factor 10 (Homo sapiens) (O15520 whole entry, looked up): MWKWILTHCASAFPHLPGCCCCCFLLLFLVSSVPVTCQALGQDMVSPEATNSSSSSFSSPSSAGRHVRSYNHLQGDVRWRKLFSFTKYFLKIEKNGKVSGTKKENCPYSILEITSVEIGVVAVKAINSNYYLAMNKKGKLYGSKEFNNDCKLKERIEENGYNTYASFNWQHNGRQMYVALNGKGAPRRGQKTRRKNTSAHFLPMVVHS
In test [6] the test system is glycogen synthase kinase-3 (GSK3A per assay name; protocol says GSK3B). Briefly: compounds binding glycogen synthase kinase-3 – biochemical, small-molecule microarray, 635 nm fluorescence, GSK3A, primary screen (AID 1103). Note: the record names both GSK3A and GSK3B. The settings on record: fluorescence 635 nm, higher = more signal.
In test [7] the target is Epidermal growth factor receptor (Homo sapiens) (UniProt P00533). Briefly: compounds binding epidermal growth factor receptor – biochemical, small-molecule microarray, 635 nm fluorescence, primary screen (AID 1104).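 Note: score merges 667 nm emission intensity with spot signal to noise over triplicate slides.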 The settings on record: EGFR binding, higher = more signal.
Sequence of Epidermal growth factor receptor (Homo sapiens) (P00533 whole entry, looked up): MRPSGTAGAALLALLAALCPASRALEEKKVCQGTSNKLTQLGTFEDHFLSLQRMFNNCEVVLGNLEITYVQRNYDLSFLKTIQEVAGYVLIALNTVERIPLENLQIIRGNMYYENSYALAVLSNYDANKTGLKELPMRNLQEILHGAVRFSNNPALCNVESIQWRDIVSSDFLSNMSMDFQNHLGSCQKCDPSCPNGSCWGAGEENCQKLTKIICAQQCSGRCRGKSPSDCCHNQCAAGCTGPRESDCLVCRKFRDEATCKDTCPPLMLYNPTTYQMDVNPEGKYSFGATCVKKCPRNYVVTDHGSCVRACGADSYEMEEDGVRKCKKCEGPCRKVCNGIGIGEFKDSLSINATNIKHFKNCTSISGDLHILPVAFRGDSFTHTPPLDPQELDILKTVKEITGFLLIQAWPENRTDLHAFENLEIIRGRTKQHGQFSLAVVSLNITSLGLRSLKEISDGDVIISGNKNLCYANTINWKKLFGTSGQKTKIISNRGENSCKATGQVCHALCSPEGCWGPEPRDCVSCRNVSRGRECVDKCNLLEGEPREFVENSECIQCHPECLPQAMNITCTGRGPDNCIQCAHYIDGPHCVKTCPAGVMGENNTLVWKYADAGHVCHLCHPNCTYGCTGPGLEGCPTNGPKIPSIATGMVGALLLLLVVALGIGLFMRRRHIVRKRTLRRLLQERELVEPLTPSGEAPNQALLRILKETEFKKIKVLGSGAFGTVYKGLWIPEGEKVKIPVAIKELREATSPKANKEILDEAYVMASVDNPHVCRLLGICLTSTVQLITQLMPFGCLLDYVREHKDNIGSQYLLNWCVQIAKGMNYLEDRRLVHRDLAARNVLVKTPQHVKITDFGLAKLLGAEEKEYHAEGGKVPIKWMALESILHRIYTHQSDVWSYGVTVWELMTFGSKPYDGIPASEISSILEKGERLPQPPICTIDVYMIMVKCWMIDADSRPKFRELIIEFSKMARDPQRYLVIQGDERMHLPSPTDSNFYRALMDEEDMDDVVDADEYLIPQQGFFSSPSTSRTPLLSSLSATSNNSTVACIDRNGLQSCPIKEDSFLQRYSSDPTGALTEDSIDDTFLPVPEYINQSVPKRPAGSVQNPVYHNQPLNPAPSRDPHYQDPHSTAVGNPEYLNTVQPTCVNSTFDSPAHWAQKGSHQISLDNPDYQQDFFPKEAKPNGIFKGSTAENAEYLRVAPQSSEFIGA
The target of test [8] is Follistatin-related protein 3 (Homo sapiens) (UniProt O95633). Put plainly: compounds binding follistatin-related protein 3 – biochemical, small-molecule microarray, 635 nm fluorescence, primary screen (AID 1105).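 Note: score merges emission near 667 nm and signal to noise per printed spot across three slides.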 The following applies: FSTL3 binding, higher = more signal.
Sequence of Follistatin-related protein 3 (Homo sapiens) (O95633 whole entry, looked up): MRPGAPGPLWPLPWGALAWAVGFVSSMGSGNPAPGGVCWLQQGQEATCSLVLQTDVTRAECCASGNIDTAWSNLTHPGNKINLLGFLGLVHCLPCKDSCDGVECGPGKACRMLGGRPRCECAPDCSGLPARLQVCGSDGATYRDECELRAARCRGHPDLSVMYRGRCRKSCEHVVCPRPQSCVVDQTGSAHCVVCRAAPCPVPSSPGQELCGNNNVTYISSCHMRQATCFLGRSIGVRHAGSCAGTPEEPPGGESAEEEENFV
The target of test [9] is Dickkopf-related protein 1 (Homo sapiens) (UniProt O94907). Put plainly: small molecules binding DKK1 protein – biochemical, small-molecule microarray, 635 nm fluorescence scan, primary screen (AID 1106).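 Note: score merges emission near 667 nm with signal to noise over three replicate slides.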 The following applies: higher = more signal.
Sequence of Dickkopf-related protein 1 (Homo sapiens) (O94907 whole entry, looked up): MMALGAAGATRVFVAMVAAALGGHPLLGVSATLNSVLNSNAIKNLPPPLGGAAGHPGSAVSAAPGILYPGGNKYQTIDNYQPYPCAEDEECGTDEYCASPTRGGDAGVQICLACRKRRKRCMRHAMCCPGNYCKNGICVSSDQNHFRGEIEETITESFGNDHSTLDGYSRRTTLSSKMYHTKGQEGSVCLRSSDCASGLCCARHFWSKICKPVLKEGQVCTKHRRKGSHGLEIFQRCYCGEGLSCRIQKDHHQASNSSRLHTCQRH
Test [10] deals with Inhibin beta A chain (activin A). Put plainly: small molecules binding activin A – biochemical, small-molecule microarray, 635 nm fluorescence scan, primary screen (AID 1107).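 Note: mouse activin A protein probed at 4.33 µg/mL on printed slides; score merges bound-protein fluorescence near 667 nm with spot signal-to-noise.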 The settings on record: INHBA, higher = more signal.
In test [11] the test system is Human papillomavirus type 1a protein E7 (residues 44-93). Briefly: small molecules binding HPV E7 44-93 – biochemical, small-molecule microarray, residues 44-93, 635 nm fluorescence, primary screen (AID 1108).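 Note: E7 fragment applied at 1 µg/mL in TBST for 1 h at 4 C; score combines spot fluorescence with its signal to noise ratio.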 The settings on record: fluorescence 635 nm, higher = more signal.
Test [12] is described as follows: hepatitis C replication reporter changes, two-sided – Huh7 cells, luciferase reporter, HCV replication inhibitor project, primary screen (AID 1109).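 Note: huh7 hepatoma cells harbouring a luciferase neomycin HCV replicon reporter; luciferase luminescence as measure of HCV replicon replication; test concentration not given here.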 The settings on record: Huh7 HCV replicon luciferase reporter, 48 h; higher = more signal. (In a reporter assay the amount or activity of a reporter protein is the signal.)
Test [13] addresses Left-right determination factor 2 (Homo sapiens) (UniProt O00292). Put plainly: small molecules binding LEFTY2 protein – biochemical, small-molecule microarray, 635 nm fluorescence scan, primary screen (AID 1110). The settings on record: higher = more signal.
The target of test [14] is Calmodulin-1 (Homo sapiens) (UniProt P0DP23). Put plainly: small molecules binding calmodulin-1 with EGTA – biochemical, small-molecule microarray, Cy5-labelled CALM1, profiling panel (AID 1111).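 Note: labelled calmodulin applied in Tris saline Tween buffer holding calcium plus EGTA and DTT.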 The settings on record: Cy5-CALM1 binding fluorescence, higher = more signal.
The target is the same in test [15]. Briefly: small molecules binding Ca-loaded calmodulin-1 – biochemical, small-molecule microarray, Cy5-labelled CALM1, plus calcium, artefact control for SMM control-protein annotation, profiling panel (AID 1112).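 Note: score merges spot fluorescence with signal to noise from triplicate slides.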 The following applies: Cy5-CALM1 binding fluorescence, higher = more signal.
The nature of test [16]: probe aWnt5a binding to arrayed compounds – biochemical, biotinylated probe, 635/667 nm fluorescence, primary screen (AID 1113).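 Note: score merges 667 nm fluorescence intensity with signal-to-noise per printed feature.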 The settings on record: small-molecule microarray, higher = more signal.
Test [17] can be described thus: probe aShh binding to arrayed compounds – biochemical, biotinylated probe, 635/667 nm fluorescence, primary screen (AID 1114).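 Note: probe is biotin-labelled aShh protein from a stem cell growth factor screen; measures binding of labelled protein to compounds printed on the slide; score merges feature fluorescence at 667 nm with signal-to-noise.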 The settings on record: small-molecule microarray, higher = more signal.
Test [18] can be described thus: probe aNog binding to arrayed compounds – biochemical, biotinylated probe, 635/667 nm fluorescence, primary screen (AID 1115).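 Note: probe is biotinylated aNog protein used at 0.15 µg/mL for 1 h at 4 C; z-score combines 667 nm fluorescence of each spot with its signal to noise.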 The following applies: small-molecule microarray, higher = more signal.
Test [19] concerns the target Torsin-1A-interacting protein 1 (Homo sapiens) (UniProt Q5JTV8). Briefly: compound microarray binding of lysate hLAP1 – cell lysate, small-molecule microarray, COS7 lysate, 635/667 nm fluorescence, primary screen (AID 1116). The settings on record: 635 nm fluorescence, higher = more signal.
Test [20] deals with Alpha-bungarotoxin (Bungarus multicinctus) (UniProt P60615). Put plainly: compounds binding labelled alpha-BTX control protein – biochemical, small-molecule microarray, Alexa647 label, 635/667 nm fluorescence, artefact control for SMM control protein annotation, profiling panel (AID 1117). The following applies: alpha-BTX-A647 binding fluorescence, higher = more signal.
Sequence of Alpha-bungarotoxin (Bungarus multicinctus) (P60615 whole entry, looked up): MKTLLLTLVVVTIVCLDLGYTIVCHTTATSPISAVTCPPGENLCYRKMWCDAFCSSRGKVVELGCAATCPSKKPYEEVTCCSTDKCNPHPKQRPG

Sequence of Torsin-1A-interacting protein 1 (Homo sapiens) (Q5JTV8 whole entry, looked up): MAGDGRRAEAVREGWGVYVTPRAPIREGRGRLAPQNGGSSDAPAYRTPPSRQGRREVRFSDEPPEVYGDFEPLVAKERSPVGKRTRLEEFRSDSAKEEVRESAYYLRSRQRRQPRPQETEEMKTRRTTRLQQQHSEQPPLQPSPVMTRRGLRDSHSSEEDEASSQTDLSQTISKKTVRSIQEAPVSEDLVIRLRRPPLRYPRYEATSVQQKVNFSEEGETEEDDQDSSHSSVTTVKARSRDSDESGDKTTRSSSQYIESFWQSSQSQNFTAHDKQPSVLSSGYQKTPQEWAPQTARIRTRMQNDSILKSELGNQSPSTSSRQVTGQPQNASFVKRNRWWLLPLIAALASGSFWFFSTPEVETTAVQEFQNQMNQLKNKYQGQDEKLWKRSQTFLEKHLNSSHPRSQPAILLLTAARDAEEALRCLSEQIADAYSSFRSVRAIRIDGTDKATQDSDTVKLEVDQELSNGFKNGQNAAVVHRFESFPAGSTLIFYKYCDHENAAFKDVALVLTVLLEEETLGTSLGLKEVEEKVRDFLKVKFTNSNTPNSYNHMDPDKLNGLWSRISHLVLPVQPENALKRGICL
Sequence of Left-right determination factor 2 (Homo sapiens) (O00292 whole entry, looked up): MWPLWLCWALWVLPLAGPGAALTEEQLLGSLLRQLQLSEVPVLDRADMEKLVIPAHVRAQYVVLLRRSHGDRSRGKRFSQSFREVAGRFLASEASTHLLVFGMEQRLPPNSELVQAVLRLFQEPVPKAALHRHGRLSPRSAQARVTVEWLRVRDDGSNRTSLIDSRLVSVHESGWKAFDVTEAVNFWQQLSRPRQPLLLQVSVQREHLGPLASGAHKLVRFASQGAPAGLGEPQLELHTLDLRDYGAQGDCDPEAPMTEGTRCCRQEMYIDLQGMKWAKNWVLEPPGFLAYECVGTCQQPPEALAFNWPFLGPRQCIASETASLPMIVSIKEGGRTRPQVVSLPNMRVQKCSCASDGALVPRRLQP

As for `CCOC(=O)C[C@H]1[C@H](OC(=O)c2cc3ccccc3oc2=O)[C@@H](NC(=O)c2ccc(-c3ccccc3)cc2)c2cc(OCCCO)ccc2N1C(=O)Cc1ccc(OC)cc1`, the composite z-score is 0.782 in test [1]; 0.0384 in test [2]; -0.037 in test [3]; 1.04 in test [5]; 0.889 in test [6]; 0.419 in test [7]. The composite z-score was 0.686 in test [8]; 0.682 in [9]; 0.321 in [10]; 0.697 in test [11]; 0.497 in test [13]; -0.0241 in test [14]. Besides, the composite z-score in [15] was -0.273; in [16], -0.0735; in test [17], -0.0035; in [18] it was 0.179; in test [19], 0.674; in test [20] it was 0.731. In addition, the z-score in test [4] is 0.595 (inactive); in test [12], -0.971.
As for `CCOC(=O)C1=C[C@@H](C(C)(C)C)N(S(=O)(=O)c2ccc(C)cc2)[C@H]1c1ccc(OC)cc1`, the composite z-score is 0.463 in test [1]; 0.305 in test [2]; -0.0462 in test [3]; 0.998 in test [5]; 1.29 in test [6]; 0.902 in [7]. Also, the composite z-score was 1.27 in [8]; 0.33 in test [9]; 0.318 in test [10]; 1.34 in test [11]; 0.535 in test [13]; 1.49 in [14]. The composite z-score is 0.577 in [15]; 0.0279 in [16]; 0.216 in [17]; -0.397 in test [18]; 1.97 in [19]; 1.14 in [20]. Besides, the z-score in test [4] was -1.5 (inactive); in [12] it was -2.36.
Take `[N-]=[N+]=NCc1ccccc1C[C@@]1(C(N)=O)N=C(c2ccc(OCCCO)cc2)O[C@@H]1c1ccccc1N=[N+]=[N-]`: the composite z-score was 1.51 in test [1]; 0.747 in test [2]; 1.13 in [3]; 0.839 in test [5]; 1.19 in test [6]; -0.547 in test [7]. In addition, the composite z-score was -0.239 in test [8]; -0.38 in [9]; -0.217 in test [10]; 1.05 in test [11]; -0.654 in test [13]; 1.09 in test [14]. The composite z-score in [15] was 0.237; in [16] it was 0.0088; in [17], 0.199; in [18], -0.561; in [19], 1.71; in test [20], 0.775. The z-score in test [4] is -0.397 (inactive); in [12] it was -0.489.
Take `CC(C)(C)OC(=O)CC[C@]1(C(=O)N2CCOCC2)COC(c2ccc(OCCCO)cc2)=N1`: the composite z-score is 1.45 in test [1]; 0.37 in test [2]; 0.668 in test [3]; 0.164 in [5]; -0.668 in [6]; 0.727 in [7]. In addition, the composite z-score was -0.87 in test [8]; -1.34 in test [9]; 0.309 in test [10]; 1.3 in test [11]; -0.325 in [13]; 0.922 in test [14]. In addition, the composite z-score in test [15] is 1.03; in [16], -0.124; in [17], 0.184; in test [18] it was -0.283; in test [19], 1.13; in test [20] it was -0.31. For the same molecule, the z-score is -0.713 (inactive) in test [4] and 0.266 in test [12].
`C=CCN1C(=O)[C@@]2(O[C@@H](CCO)[C@H]([Si](C)(C)c3ccc(OC)cc3)[C@H]2C)c2cc(N3CCCCC3=O)ccc21`: the composite z-score was 0.774 in [1]; -0.0333 in test [2]; 0.0918 in test [3]; 0.839 in test [5]; 0.399 in [6]; 0.169 in test [7]. Also, the composite z-score in test [8] came to 0.547; in test [9], 0.342; in test [10], 0.488; in [11], 1.36; in [13] it was 0.264; in [14] it was 0.721. Also, the composite z-score in test [15] is 0.519; in test [16] it was -0.091; in [17], 0.151; in test [18] it was 0.197; in test [19] it was 0.813; in test [20], 1.14. The z-score in [4] was -2.02 (inactive); in [12], -3.29.
For the molecule `O=C1C2C=CC(C(O)C3CCCCC3)N(Nc3ccccc3F)C2C(=O)N1c1ccccc1` (stereo not given), the composite z-score in test [1] stood at 1.12; in test [2], 1.15; in [3] it was 0.95; in test [5] it was 0.873; in test [6], 1.29; in test [7], 0.157. The composite z-score is 1.08 in [8]; -0.498 in test [9]; 1.1 in [10]; 1.45 in test [11]; 0.135 in [13]; 2.06 in test [14]. The composite z-score was 1 in test [15]; 0.0993 in [16]; -0.0054 in test [17]; -0.0116 in test [18]; 1.27 in test [19]; 2.4 in [20]. The results for the z-score in test [4] and in test [12] were -0.505 (inactive) and -1.49, respectively.
